# Compound activity from PubChem.
# ERG-DNA inh: ERG Ets/DNA interaction inhibition; P11308; fluorescence polarization, His-ERG Ets domain / labelled DNA; Potency, µM (titrated, usually from 76.9 µM), without a hit: top-dose FP activity, negative = inhibition, most hits filed as inhibitors; hit rate 0.028% among 370,000; AID 624246; active means well fitted inhibition curve with a large enough effect in the polarisation, with a control signal flat; inconclusive means small, poorly fitted or top-dose-only effect, or effect the other way, or a change in a side signal; inactive means no such curve, though single readings can be large or run the other way; the % refers to the polarisation;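 further: polarization taken with two DNA probes labelled with fluorescein and Texas red; % of control where 0% means no effect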
#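 His-tagged ERG Ets domain (1 uM in the protein solution; 300mM KCl, 50mM Tris-HCl, 1mM EDTA, 1mM DTT, pH 7.5) received compound, then a probe mix of 5 nM fluorescein-DNA and 100nM Texas-615-DNA. Fluorescence polarization was read for both dyes.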
# BRCA1 expr up: BRCA1 expression activation | Potency, µM (highest dose often 46.1 µM), inactives show at the highest dose activation, most hits filed as activators | hit rate 1.1% among 380,000 | MCF7-BRCA1-FFLuc reporter, luminescence, 48 h; response scale: scaled: vehicle 0%, 10 µM genistein 100% | AID 624202; further: nearly all actives have a fitted effect of over 80% in size
#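 MCF7 cells carrying a BRCA1-firefly luciferase reporter (2000 cells/well, phenol-red free MEM) were attached for 2 h at 37 °C, then given compounds for 48 h. Luminescence was read 15 min after luciferase reagent; activity normalized to genistein (10 microM) and DMSO.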
# Mito fusion yeast: blocks mitochondrial division or promotes mitochondrial fusion; hit rate 0.23% among 320,000; AID 485298; Potency, µM (top dose mostly 46.1 µM), for inactives: top-dose growth rescue (activation), most hits filed as activators; S. cerevisiae fusion-defective mutant growth rescue, CellTiterGlo 48 h; further: % of control where 0% means no effect; nearly all actives have a fitted effect of over 45% in size
#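 Luminescent cell viability in 1536-well qHTS format served as the measure of rescued growth in ts fusion-mutant S. cerevisiae cultured on non-fermentable YPEG for 48 hours at 37C.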
# B2AR arrestin: recruits beta-arrestin to the human beta2-adrenergic receptor | P07550 | beta-arrestin recruitment to beta2AR, cell-based reporter | Potency, µM (titrated, usually from 46.1 µM), inactives show top-dose activation, actives largely listed as activators | hit rate 0.02% among 330,000;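 further: 0% = DMSO controls and full agonism = EC100 isoproterenol or metaproterenol; nearly all actives have a fitted effect of over 65% in size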
# Target sequence (P07550 whole entry, looked up): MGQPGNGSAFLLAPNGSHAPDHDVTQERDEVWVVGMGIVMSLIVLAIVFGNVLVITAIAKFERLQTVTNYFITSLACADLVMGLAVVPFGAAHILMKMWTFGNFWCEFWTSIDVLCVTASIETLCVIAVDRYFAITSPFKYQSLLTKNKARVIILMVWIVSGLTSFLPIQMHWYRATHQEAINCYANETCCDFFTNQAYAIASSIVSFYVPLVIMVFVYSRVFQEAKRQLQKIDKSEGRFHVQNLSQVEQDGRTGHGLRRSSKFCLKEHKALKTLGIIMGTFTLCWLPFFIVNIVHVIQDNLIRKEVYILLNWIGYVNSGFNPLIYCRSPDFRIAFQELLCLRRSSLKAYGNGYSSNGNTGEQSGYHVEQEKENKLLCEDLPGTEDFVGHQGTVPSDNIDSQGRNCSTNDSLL
# * hit, by the source's call; ? = inconclusive; / = no result given; ! = not active in a repeat. The list is not random: actives were taken first. Their share in the collection is about 1.2%. Unless noted, the call rests on the fitted dose curve; in most records, active means well fitted curve in the direction sought with a large enough effect; inconclusive means small, poorly fitted or top-dose-only effect, or another doubt; inactive means no such curve, though single readings can be large; an effect the other way counts as inactive or inconclusive. Potency means the concentration at half of the fitted maximal effect.
SMILES,ERG-DNA inh,BRCA1 expr up,Mito fusion yeast,B2AR arrestin
Cc1csc(NC(=O)c2oc3ccccc3c2C)n1,-7%,10%,14%,0%
CCN(CC)c1nc(C)nc2c1cnn2CCc1ccccc1,-15%,8.9µM*,2%,-1%
C=CCn1c(C)cc(C(=O)CSc2ccc(NC(C)=O)cc2)c1C,3%,?,2%,0%
O=[N+]([O-])c1ccc(COc2ccccc2/C=N/O)cc1,-1%,10µM*,7%,0%
Nc1ccccc1-c1nc2ccccc2[nH]1,10%,?,5%,0%
O=C(NCCCc1ccccc1)c1ccccc1,0%,10µM*,2%,0%
Cc1ccc(-c2noc(CN3CCCCC3)n2)cc1,-6%,2.5µM*,-2%,0%
Cc1ccc(-c2nc3sc(C(N)=O)c(N)c3c3c2CCCC3)cc1,3%,-31%,?,0%
Cc1c(-c2nc3ccccc3[nH]2)cnn1C,14%,51%,-1%,0%
CCc1ccc(NC(=O)C(=O)NCc2ccccn2)cc1,10%,3.5µM*,1%,0%
COc1ccc2oc(C(=O)NC(C)(C)C)c(C)c2c1,7%,7.1µM*,4%,0%
O=C(CCC1CCCCC1)NCc1ccc(F)cc1,-5%,24%,3%,6%
CCOc1ccc(-c2c(C)nn3c(C)c(C(=O)NCc4cccc(OC)c4)cnc23)cc1OCC,0%,/,/,/
CCN(C(=O)C1CCC(CNS(=O)(=O)c2cccc3nsnc23)CC1)c1ccccc1 (stereo not drawn),1%,/,/,/
Cc1ccc(S(=O)(=O)N2CCN(c3nc(-n4ccnn4)nc4ccccc34)CC2)cc1,/,-10%,/,/
Cc1cccc(NC(=O)c2cc(-c3cc(C)c(C)cc3O)n[nH]2)c1,12%,?,-2%,-1%
COc1cc(CN2CCCCC2)ccc1OCc1ccccc1,-4%,10µM*,-3%,0%
Cn1cccc1/C=C1\SC(=O)N(c2ccc(O)cc2)C1=O,18%,10µM*,-3%,0%
O=C(Nc1nc(-c2ccncc2)cs1)C1c2ccccc2Oc2ccccc21,9%,-50%,11µM*,0%
CC(=O)Nc1ccc(C(=O)/C=C/c2ccco2)cc1,16%,76%,0%,0%
COc1ccc2nc(N3CCC(C)CC3)c(C#N)cc2c1,1%,11µM*,18%,0%
Nc1nc(SCc2ccc(Cl)cc2)ns1,-9%,91%,27%,-1%
Cn1c(=S)c2[nH]c(SCCN)nc2n(C)c1=O,-3%,-39%,/,/
O=C(Nc1nc(-c2ccccc2)cs1)NC1CCCCC1,1%,21%,?,0%
Nc1c(-c2ccc(Cl)cc2)nnn1-c1ccccc1,6%,7.1µM*,3%,-1%
SMILES,ERG-DNA inh,BRCA1 expr up,Mito fusion yeast,B2AR arrestin
CCOc1cc(C2NN=C(c3ccc(C)cc3)S2)ccc1O (stereo not drawn),1%,?,?,-1%
O=C(Nc1ccc2ncccc2c1)c1cccc(Br)c1,-7%,2.2µM*,1%,0%
CC(C)CSc1nnc(N)s1,4%,12%,4%,-1%
CN(CC(=O)N1CCCCCC1)S(=O)(=O)c1ccc(F)cc1,18%,10µM*,6%,0%
COc1ccc(-c2cn3nc(SCC(=O)NC4CCCCC4)ccc3n2)cc1,-5%,1.3µM*,-5%,0%
CCOC(=O)N1CCN(c2nc3ccccc3n3cnnc23)CC1,1%,2%,25µM*,-1%
N=C1/C(=C/c2ccc(OCc3ccccc3)cc2)C(=O)N=C2SC(CC(=O)N3CCOCC3)=NN12,0%,14µM*,6%,1%
O=C(CCN1CCC(c2ccccc2)C1)c1cccs1 (stereo not drawn),7%,2%,-5%,0%
Nc1nc(SCc2ccccc2)[nH]c(=O)c1-c1ccccc1,/,10µM*,0%,0%
CCNC(=S)N/N=C/c1cc(C)ccc1C,-3%,-3%,-1%,0%
Fc1ccccc1CSCc1nc2ccccc2[nH]1,4%,5.6µM*,3%,0%
Cc1cccc(C2NC(=O)c3c(sc4c3CCN(C)C4)N2)c1O (stereo not drawn),8%,/,/,/
COc1ccc2c(c1)c1c(c(=O)n(Cc3ccccc3)c(=O)n1Cc1ccc(C)cc1)n2C,3%,7%,/,/
Cc1ccc(-c2noc(C3CCCN(C(=O)c4ccccc4Br)C3)n2)o1 (stereo not drawn),19%,10µM*,-9%,-1%
O=C1OC(c2ccccc2)=C/C1=C/N1CCCCC1,3%,4µM*,-2%,5%
CCN1C(=O)[C@H]2[C@@H](c3ccc(-c4ccccc4)cc3)N[C@@](C)(C(=O)OC)[C@H]2C1=O,11%,-2%,20%,0%
O=C(O)CC(NC(=O)C1CCCCC1)c1cc([N+](=O)[O-])ccc1Cl (stereo not drawn),3%,-26%,3%,0%
CC(C)(C)C(O)C(Cc1ccccc1Cl)n1cncn1 (stereo not drawn),-5%,5%,10µM*,-1%
CSc1nc(=O)n2cc(C)ccc2n1,28µM*,2%,-11%,0%
Cc1cc(C)c(NC(=O)c2sc3nc4c(cc3c2N)C(=O)CC(C)(C)C4)c(C)c1,-1%,4%,13µM*,-1%
COc1ccc(-c2nnc(NC(=O)c3c(OC)cccc3OC)s2)cc1,-1%,-19%,-7%,-1%
CCCn1nnc(NC(=O)c2cccnc2Cl)n1,-18%,-6%,3%,0%
COc1ccc(Nc2nnc(SCC(=O)N(CC(C)C)C3CCS(=O)(=O)C3)s2)cc1 (stereo not drawn),/,7.1µM*,/,/
O=C(NOCc1ccccc1)OCc1ccccc1,-1%,11µM*,/,/
CC(C)(C)c1ccc(C(=O)N2CCC(C(=O)NC3CC3)CC2)cc1,0%,?,-3%,0%
SMILES,ERG-DNA inh,BRCA1 expr up,Mito fusion yeast,B2AR arrestin
CCSc1nnc(NC(=O)c2ccc3nc[nH]c3c2)s1,7%,3.2µM*,/,0%
O=C(COc1cccnc1[N+](=O)[O-])Nc1cc(Cl)ccc1Cl,-7%,11µM*,/,0%
COc1ccccc1OCC(=O)Nc1sc2c(c1C(N)=O)CCC2,22%,5µM*,/,0%
O=C(Nc1ccc2c(c1)OCO2)Nc1cnccn1,-7%,1%,7%,0%
COc1ccccc1NC(=O)c1ncn(-c2ccccc2)n1,0%,/,/,/
COC(=O)c1ccc(OCC2c3cc(OC)c(OC)cc3CCN2C(=O)Cc2ccccc2)cc1 (stereo not drawn),-1%,-3%,/,/
COc1ccccc1/C=C/C(=O)NCCC1=CCCCC1,13%,2.8µM*,-2%,-1%
CC(C)(C)c1ccc(NC(=S)NCCc2ccccn2)cc1,-3%,-5%,-5%,7%
COc1cc2nc(Cl)nc(NC(C)C)c2cc1OC,/,-9%,/,/
O=C(NCCc1nc2ccccc2n1CCCOc1ccccc1Cl)C1CCCCC1,/,0%,/,/
CCCn1c(CCC(=O)Nc2cc(OC)cc(OC)c2)nc2cccnc21,0%,/,/,/
O=C(Nc1ccc(F)cc1)Nc1ccc2c(c1)OCO2,10%,?,-5%,-1%
CCOC(=O)N1CCN(C(=O)CSCc2ccccc2)CC1,-17%,11µM*,-6%,0%
